High-throughput results deposited in PubChem BioAssay by several laboratories.
Most compounds without a hit are left out; they make up all but 9.1% or so of the library.
M1 antag = antagonists of rat M1 muscarinic receptor | Muscarinic acetylcholine receptor M1 (Rattus norvegicus), P08482 | CHO-M1 cells, Fluo-4 calcium, ACh EC80 antagonist mode; stronger effect = lower value | B-score at 10 µM | 3.4% of 64,000 active | AID 628, 2007;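 active = calcium fluorescence response, raw or row-and-column corrected B-score, differing from the plate sample mean either way at a set confidence level, mostly lower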
D1 allo mod = D1 CRE-luciferase signal change, two-sided – cell-based, HEK293 D1, dopamine EC30, D1 allosteric modulator project, primary screen; D(1A) dopamine receptor (Homo sapiens), P21728; B-score at 10 µM; dopamine EC30 potentiation; actives deviate in either direction; 5.9% of 58,000 active;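 active = luminescence count or its row- and column-corrected plate score outside the 99.7% band of the plate's sample wells, on either side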
M1 agonist = M1 muscarinic receptor agonists, primary screen, CHO-M1 cells, Fluo-4 calcium, agonist mode | Muscarinic acetylcholine receptor M1 | Fluo-4 calcium fluorescence; stronger effect = higher value | B-score at 10 µM | 3% of 64,000 active | AID 626, 2007;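 active = fluorescence rise, raw or as B-score row- and column-corrected plate score, outside the 99.7% band of its plate's samples, either direction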
Htt clearance = clearance of mutant huntingtin inclusions, primary screen, imaging, HeLa Exon1htt(103Q)mCFP, confocal imaging; aggregate imaging; zero = plate's median compound well; inhibition, % at 1.5 µM; 0.42% of 47,000 active;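 active = inhibition of aggregate fluorescence above about 70%, also judged a hit by eye on the cell image, limit read from the data, passing the limit was not always enough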;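 note: cells exposed to compound for three days before fixation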
M1 ag confirm = rat M1 muscarinic receptor agonists, confirmation, CHO-M1 cells, Fluo-4 calcium, duplicate retest; shares compounds with M1 agonist; Fluo-4 calcium fluorescence, agonist mode; actives lie on both sides; fluorescence change (max-min) at 10 µM; 19% of 1,700 active; AID 1488, 2009;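 active = fluorescence change differs from the solvent-only DMSO control mean at a set confidence level in both duplicate runs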;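 note: an EC20 dose of acetylcholine follows compound addition during the same imaging run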
M4 ag counter = agonist activity at rat M4 receptor, confirmation, counter-screen for M1 allosteric modulator project, cell-based, agonist mode | fluorescence change (max-min) at 10 µM | shares compounds with M1 agonist | 9% of 1,700 active | CHO M4/Gqi5 cells, Fluo-4 calcium fluorescence; actives lie on both sides;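 active = fluorescence change differing from the plate's solvent-only control wells at 99.7% confidence in both duplicates, whether higher or lower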
Target sequence (P08485 whole entry, looked up): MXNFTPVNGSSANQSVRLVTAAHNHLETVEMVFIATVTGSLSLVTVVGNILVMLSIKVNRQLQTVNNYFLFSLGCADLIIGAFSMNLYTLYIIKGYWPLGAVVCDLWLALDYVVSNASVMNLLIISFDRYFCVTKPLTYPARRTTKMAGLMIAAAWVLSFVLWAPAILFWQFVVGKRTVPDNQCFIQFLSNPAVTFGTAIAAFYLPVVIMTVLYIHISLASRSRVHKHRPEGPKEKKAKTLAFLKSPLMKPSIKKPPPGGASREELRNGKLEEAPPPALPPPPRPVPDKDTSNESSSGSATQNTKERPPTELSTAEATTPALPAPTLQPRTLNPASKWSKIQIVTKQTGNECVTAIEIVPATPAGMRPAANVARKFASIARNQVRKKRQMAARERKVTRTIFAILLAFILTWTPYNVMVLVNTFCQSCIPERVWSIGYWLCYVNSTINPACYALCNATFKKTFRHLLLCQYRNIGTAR
M1 antag conf = rat M1 muscarinic receptor antagonists, confirmation, CHO cells, Fluo-4 calcium, duplicate; shares compounds with M1 antag; ACh EC80 antagonism; stronger effect = lower value; calcium response (max-min fluorescence) at 10 µM; 43% of 1,700 active;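 active = calcium response below the same-plate mean of wells given acetylcholine alone at its 80%-effect dose, minus 3 SD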
mGluR4 antag = human mGluR4 response to M1 antagonist hits, M1 allosteric modulator project, cell-based, antagonist mode, secondary assay 1; shares compounds with M1 antag; CHO-mGluR4 calcium flux, Fluo-4 fluorescence, glutamate EC80; stronger effect = lower value; fluorescence response (max-min) at 10 µM; 0.9% of 1,700 active; AID 678, 2007;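 active = fluorescence response below the plate's average for near-maximal glutamate wells, less 3 SD of those wells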;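 note: raw unnormalized fluorescence span taken in the window right after glutamate addition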
D1 mod confirm = D1 receptor positive allosteric modulators, retest, confirmation, cell-based, HEK293 D1, CRE-luciferase, duplicate; luminescence at 10 µM; dopamine EC30 potentiation; stronger effect = higher value; AID 642, 2007; shares compounds with D1 allo mod; 88% of 2,200 active;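 active = luminescence in either of two replicates above the same-plate mean plus 3 SD of the low-dose dopamine control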
D1 no dopamine = D1 receptor agonism without dopamine, confirmation, mechanism study for D1 allosteric modulator project, cell-based, HEK293 D1, CRE-luciferase, secondary assay 1; shares compounds with D1 allo mod; luminescence, no dopamine; stronger effect = higher value; luminescence at 10 µM; 0.8% of 1,900 active; in the data active = luminescence above about 3900
Isoprot counter = counter-screen for D1 modulators: isoproterenol response in HEK293 cells. HEK293 D1 CRE-luciferase, isoproterenol EC30 counter-screen; stronger effect = higher value. shares compounds with D1 allo mod. 63% of 2,200 active. luminescence at 10 µM;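 active = luminescence in either replicate above plate mean of wells with a partly effective reference agonist dose plus 3 SD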;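 note: isoproterenol raises cAMP through native beta-adrenoceptor Gs so signal bypasses D1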
A number is an active result; n = inactive; x = no result shown.

SMILES	M1 antag	D1 allo mod	M1 agonist	Htt clearance	M1 antag conf	mGluR4 antag	others
CC(C)CCC1(CN2CCCC2=O)C(=O)NC(=O)NC1=O	x	x	x	n	x	x
CCCCOc1ccc(CC2C(=O)N(C)C(=O)N(C)C2=O)cc1	n	n	n	n	x	x
O=P(O)(O)C12CC3CC(CC(C3)C1)C2	n	n	n	n	x	x
COC(=O)CC1=C(C(=O)OC)C2(C(=O)Nc3c(C)cccc32)C(C#N)=C(N)O1 (stereo not drawn)	n	x	n	n	x	x
Cc1nc2ccccc2c(=O)n1-c1ccccn1	n	n	n	x	x	x
COc1cc(Br)cc(CN2CCN(C)CC2)c1O	-3.9	n	n	x	378	n
O=c1[nH]c(=O)n(CCc2ccc(F)cc2)c(O)c1C=NCCCn1ccnc1	n	n	n	x	x	x
COc1ccc(C2NCc3ccc4c(c3-n3cccc32)OCO4)cc1O (stereo not drawn)	-2.2	n	n	n	108	n
CCCCCCOc1ccc(CN2CCN(CCO)CC2)cc1	-5.3	n	n	x	366	n
C=Cn1ccnc1P(=S)(c1nccn1C=C)C1CCCCC1	n	n	n	x	x	x
O=C(c1cc(=O)[nH]c2ccc(Br)cc12)N1CCC2(CC1)OCCO2	n	n	n	n	x	x
CC(=NCCCN1CCCCC1)c1c(O)n(Cc2ccccc2)c(=O)[nH]c1=O	n	n	n	n	x	x
CC1(C)CN=C(NCc2ccccc2Cl)S1	-5.1	x	n	n	350	n
CC(C)c1cccc(C(C)C)c1OCCn1ccnc1	-2	n	n	n	416	n
CCCCOC(=O)C1=C(N)OC2=C(C(=O)CC(C)(C)C2)[C@]12C(=O)N(C)c1ccccc12	n	n	n	x	x	x
COc1cccc(-n2c(O)c(C=NCCN3CCOCC3)c(=O)[nH]c2=O)c1	n	x	n	n	x	x
CN1C(=O)C(Cc2ccc3c(c2)OCO3)C(=O)N(C)C1=O	n	n	n	n	x	x
CN1CC=C2C(C#N)=C(N)C(C#N)(C#N)C(c3ccncc3)C2C1 (stereo not drawn)	n	n	78	n	x	x	M1 ag confirm=242;M4 ag counter=212
CCCCn1c(O)c(C(CC)=NCc2ccc3c(c2)OCO3)c(=O)[nH]c1=O	n	7.4	4.3	n	x	x	M1 ag confirm=n;M4 ag counter=n;D1 mod confirm=12520;D1 no dopamine=n;Isoprot counter=3448
O=C(c1cc(-c2cccnc2)nc2ccc(Cl)cc12)N1CCC2(CC1)OCCO2	n	n	2.8	n	x	x	M1 ag confirm=-35;M4 ag counter=n
Cc1nc2ccccc2c(=O)n1-n1cnnc1	-2.7	n	n	n	n	n
FC(F)(F)c1ccc2c(c1)ncn2C1CCN(Cc2nnnn2C2CCCCC2)CC1	-14	n	n	x	n	n
COC(=O)C(O)(c1ccc(N(C)S(=O)(=O)c2ccccc2)cc1)C(F)(F)F (stereo not drawn)	-11	x	n	x	n	n
CCn1ncc(/C=C2/CC3C4CC=C5CC(O)CCC5(C)C4CCC3(C)C2=O)c1C (stereo not drawn)	x	x	x	n	x	x
c1cc2n(c1)-c1c(ccc3c1OCO3)CNC2c1ccc2c(c1)OCO2 (stereo not drawn)	-10	n	n	n	305	n
SMILES	M1 antag	D1 allo mod	M1 agonist	Htt clearance	M1 antag conf	mGluR4 antag	others
COc1ccc(Br)cc1CN1CCN(CCO)CC1	n	n	n	n	x	x
CN1CCC(N(C)c2ncnc3ccc(Br)cc23)CC1	-0.9	-4.3	n	x	n	n
CCc1nc(N2CCNCC2)c(C#N)c2c1CSC(C)(C)C2	-5.2	x	n	x	264	n
CN(C)c1ccc2c(c1)N=C(c1ccco1)OP2(=S)N1CCOCC1 (stereo not drawn)	n	n	n	x	x	x
CCCCOc1ccc(CN2CCN(CCO)CC2)cc1	-4.8	n	n	n	310	n
Cc1c(N=Cc2c(O)n(CCc3ccc(F)cc3)c(=O)[nH]c2=O)c(=O)n(-c2ccccc2)n1C	-4.8	n	n	n	259	n
O=C(Cc1ccccc1)OCCN1CCCCC1	-3.5	n	n	n	507	n
CCn1c(O)c(C=NCc2cccs2)c(=O)[nH]c1=O	n	n	n	n	x	x
CN(C)CC1CSCCC1(O)c1cccc(Cl)c1 (stereo not drawn)	x	x	x	n	x	x
Oc1ccc(C2NCc3ccccc3-n3cccc32)cc1Cl (stereo not drawn)	-3.5	n	n	n	n	n
O=C(C1CC(=O)N(C2CCCCCCC2)C1)N1CCC2(CC1)OCCO2 (stereo not drawn)	x	x	x	n	x	x
COc1ccccc1CC1/C(=N/O)C2CCN1CC2 (stereo not drawn)	-2.6	n	n	n	n	n
OCCOCC#CCN1CCOCC1	n	n	n	n	x	x
O=c1[nH]c(=O)n(Cc2ccco2)c(O)c1C=NCCCn1ccnc1	-2.8	n	n	x	n	n
NC(=O)C1(N2CCCCC2)CCN(Cc2ccccc2)CC1	n	n	n	x	x	x
O=c1c2ccccc2nc(-c2ccccc2)n1-n1cccc1	-2	n	n	n	n	n
OCCN(CC#CC(O)(c1ccccc1)C1CCCC1)CCO (stereo not drawn)	n	x	n	n	x	x
CCN(CC)CCCN=C(C)c1c(O)n(-c2ccc(C)cc2)c(=O)[nH]c1=O	n	n	n	x	x	x
CCOP(=S)(OCC)SCC(=O)NC(C(=O)O)C(C)C (stereo not drawn)	x	x	x	n	x	x
COc1ccc(P2(=O)Nc3ccccc3N2)cc1	n	x	8.4	x	x	x	M1 ag confirm=154;M4 ag counter=163
